Compounds with a hit are over-represented: about 4.6% of the library has one in this group of screens.
HIF-2a block: blocks HIF-2a reporter activity. 786-0 RCC cells HIF-2a reporter, luciferase luminescence, overnight. inhibition, % at 18.8 µM. actives 0.72% (n = 360,000). AID 624352;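 active = inhibition of the luminescence signal of 40% or more relative to plate controls, in a single-dose primary screen at 18.75 µM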
CF NFkB inh: inhibitors of cystic fibrosis induced NF-kB. KKLEB NF-kB-GFP reporter, PAF-induced, GFP fluorescence overnight. inhibition, % at 5 µM. actives 0.86% (n = 360,000). AID 588850;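 active = at least 50% inhibition at 5 µM, scaled per plate between neutral and stimulator controls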;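 note: PAF is a Pseudomonas aeruginosa culture filtrate used as stimulus; plate controls were PAF-stimulated DMSO wells for no effect and unstimulated DMSO wells for full effect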
Mdm2 MdmX PPI: disrupts the human Mdm2-MdmX interaction; O15151+Q00987; SaOS-2 split-luciferase Mdm2/MdmX complementation, luminescence; inhibition, % at 8 µM; actives 3% (n = 330,000); AID 485346;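 active = inhibition of at least 50% at 8 µM in the primary screen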
Peg3 promoter: Peg3 promoter activity inhibition; AID 588405; actives 1.7% (n = 360,000); inhibition, % at 20 µM; HeLa PEG-Prom luciferase reporter, luminescence, overnight;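 active = inhibition of at least 50% at 20 µM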
KKLEB cytotox: reduces viability of KKLEB cystic fibrosis airway cells; KKLEB CF airway cells viability, ATPlite luminescence, overnight; active compounds read low; cells stimulated with P. aeruginosa culture filtrate; activity change (cytotoxicity), % at 5 µM; actives 0.36% (n = 360,000); AID 602141;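 active = corrected activity change at or below -50% at 5 µM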
ABHD5-PLIN5 inh: ABHD5-PLIN5 protein interaction inhibition | Split G. princeps luciferase complementation, luminescence, 4 h | actives 0.78% (n = 360,000) | Q00G26+Q8WTS1 | inhibition, % at 4 µM;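 active = inhibition above the mean inhibition across every tested compound plus 3 SD, cut at about 22% in these data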;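 note: 0% = DMSO only wells and the 100% control is not disclosed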
Mdm2-MdmX conf: confirmation of human Mdm2/MdmX interaction inhibitors | shares compounds with Mdm2 MdmX PPI | Mdm2-MdmX binding, luminescent assay | inhibition, % at 8 µM | actives 55% (n = 10,000) | AID 489028; in the data active = inhibition above about 40%
Full FLuc ctr: full-length luciferase inhibition in Mdm2/MdmX counter-screen; shares compounds with Mdm2 MdmX PPI; SaOS-2 full-length luciferase counterscreen, luminescence; inhibition, % at 8 µM; actives 77% (n = 6,200);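 active = mean inhibition at 8 µM reaching about 37%, which flags the compound as non-specific, limit read from the data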;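 note: p53-null SaOS-2 cells with luciferase driven by a doxycycline-inducible promoter; compound on cells about two nights before reading with doxycycline added after day one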
An asterisk follows results filed as active; · = no result given.

SMILES	HIF-2a block	CF NFkB inh	Mdm2 MdmX PPI	Peg3 promoter	KKLEB cytotox	ABHD5-PLIN5 inh	Mdm2-MdmX conf	Full FLuc ctr
COC(=O)C1=C(C(=O)OC)[C@@H]2N(C)c3ccccc3[C@@]23C[C@@H](C(=O)OC)N(C(=O)c2cccs2)C3=N1	6.4	30.1	24.1	36.3	-6.2	2.7	·	·
O=C(N/N=C/c1cccs1)C1COc2ccccc2O1 (configuration not stated)	-44.0	18.3	5.4	5.5	-12.5	1.3	·	·
COc1ccc(Cc2c(C3CCCCC3)nc3ccc(Cl)cn23)c(C)c1	11.1	9.8	·	-7.4	-4.2	-20.7	·	·
CCOC1=NN(c2ccc(Cl)cc2)C(=O)/C1=C\N(C)C	6.2	-11.6	-16.3	-2.3	8.7	-6.2	·	·
N#C/C(=C/c1ccc(Sc2nc3ccccc3[nH]2)o1)c1cccc(Br)c1	-25.0	8.9	60.0*	30.8	-4.4	3.4	12.5	·
O=C(Nc1ncc(S(=O)(=O)c2ccc([N+](=O)[O-])cc2)s1)c1ccc2ccccc2c1	-99.4	27.3	70.9*	11.4	-24.3	-2.1	32.0	·
CCCCCCCCNc1ccccc1S(=O)(=O)NCc1ccccc1	10.7	27.8	38.1	30.5	-3.3	-10.6	·	·
COc1ccc(C2NC3=C(CCCC3)C(C#N)(C#N)C2(C#N)C#N)cc1 (configuration not stated)	·	·	7.4	·	·	·	·	·
CCCN1CCC(NCc2cn(C)nc2-c2ccc(Oc3ccccc3)cc2)CC1	6.4	1.4	64.7*	17.3	0.3	9.8	64.8*	56.5*
CN(C)CCCN(C(=O)c1ccc2c(c1)CCCC2)c1nc2c(F)cccc2s1	-93.5	10.0	-36.0	-69.4	-6.0	16.4	·	·
O=C(Nc1ccccc1C(=O)NC(Cc1ccccc1)C(=O)NC1CCCCCC1)c1ccccc1 (configuration not stated)	0.8	9.6	61.9*	16.2	-5.8	-3.9	-0.7	·
COc1ccc(NC(=O)CCC(=O)c2cc(C)sc2C)cc1	-7.1	-17.2	18.6	-8.7	8.1	-1.0	·	·
CCc1cc2c(nc1CC)CCN(CC/C(C)=N/OC[C@H]1O[C@H](c3ccccc3)C=C[C@@H]1Oc1ccc(OC)cc1)C2	·	·	53.5*	·	·	·	41.2*	65.1*
Cc1ccc(Cn2c(=N)c(C(=O)NC3CCCC3)cc3c(=O)n4ccccc4nc32)cc1	-13.3	-23.4	50.2*	-12.5	-7.4	6.2	4.5	·
CCc1nc(SCC(=O)Nc2ccc3c(c2)OCCO3)c2oc3ccccc3c2n1	10.8	2.0	85.9*	47.9	-6.7	10.0	8.7	·
C=CC[C@@H](CC(=O)N(CCO)Cc1ccccc1)C(=O)N[C@H](COC(=O)[C@@H](CC=C)Cc1ccc(F)cc1)Cc1ccccc1	2.4	-11.2	70.2*	45.3	12.9	1.3	14.3	·
CCC(=O)Nc1nonc1-c1nc2ccccc2n1Cc1ccccc1	-8.5	-6.4	38.1	4.6	-14.2	5.7	·	·
COC(=O)c1cc(O)cc(OC)c1Oc1cc(C)cc(O)c1C(=O)O	18.1	-14.5	83.5*	-49.5	19.9	-7.1	46.0*	19.3
CC1Cc2ccccc2N1C(=O)CSc1nc2c(c(=O)n(C)c(=O)n2C)n1Cc1ccc(F)cc1 (configuration not stated)	32.1	14.5	71.7*	38.7	-15.6	-0.9	47.1*	71.5*
COc1ccc(C(=O)/C=C/c2ccc(OC(=O)c3cc(OC)c(OC)c(OC)c3)cc2)cc1	-22.5	-29.3	57.2*	-37.8	2.3	3.3	4.8	·
CC(C)Cn1c(N)c(C(=O)CSc2ccc3c(c2)OCCO3)c(=O)n(C)c1=O	11.1	44.6	51.6*	20.6	-11.7	6.9	54.9*	41.2*
CCCCCCCn1ccc(=N)cc1	-5.6	5.3	52.5*	-26.0	0.0	1.4	32.8	·
CC(C)(C)C(=O)/C=c1\s/c(=C\c2ccc(-c3ccc([N+](=O)[O-])cc3)o2)c(=O)n1CC(=O)NC(N)=O	-5.1	-425.2	67.9*	54.7*	-20.1	1.4	58.1*	54.4*
Cc1cccc(C)c1NC(=O)C(c1ccccc1)n1c(=O)c(-c2ccccc2)nc2ccccc21 (configuration not stated)	3.6	·	·	·	·	-0.1	·	·

Screening results from PubChem BioAssay.
